This is a sample that favours compounds with a hit; in the whole collection about 1.3% have one here.
Akt phos inh – Akt phosphorylation inhibition | Neuro2A IGF-stimulated pAkt S473 HTRF, 20 min; stronger effect = lower value | activity change, % for hits at 50 µM | 0.32% of 360,000 active; in the data active means activity change below about -80%; inconclusive means mostly about -51% to -80%
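Neuro2A cells in DMEM with 0.5% FBS, overnight at 37 deg C, given compound at single 50 µM final, then IGF (6 nM final) for 20 min at 37 deg C. Lysed; phospho-Akt Ser473 by HTRF after 24 h, 665/615 ratio.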
CtBP-E1A inh – blocks the CtBP interaction with E1A. AlphaScreen GST-E1A/His-CtBP binding, 1536-well; stronger effect = lower value. activity change, % (concentration not given with the values). 0.49% of 340,000 active
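GST-E1A and His-tagged CtBP (125 nM each as 5X stock) were preincubated with pin-transferred compound for 2 h at 37 °C in the dark, then glutathione donor and nickel acceptor beads were added for 1 h before AlphaScreen reading.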
Six1-Eya2 inh – blocks human Six1 binding to Eya2. AID 651725. activity change, % (concentration not given with the values). Q15475+O00167. 0.56% of 360,000 active. AlphaScreen GST-Six1/His-Eya2 binding, biochemical; stronger effect = lower value
Target sequence (O00167 whole entry, looked up): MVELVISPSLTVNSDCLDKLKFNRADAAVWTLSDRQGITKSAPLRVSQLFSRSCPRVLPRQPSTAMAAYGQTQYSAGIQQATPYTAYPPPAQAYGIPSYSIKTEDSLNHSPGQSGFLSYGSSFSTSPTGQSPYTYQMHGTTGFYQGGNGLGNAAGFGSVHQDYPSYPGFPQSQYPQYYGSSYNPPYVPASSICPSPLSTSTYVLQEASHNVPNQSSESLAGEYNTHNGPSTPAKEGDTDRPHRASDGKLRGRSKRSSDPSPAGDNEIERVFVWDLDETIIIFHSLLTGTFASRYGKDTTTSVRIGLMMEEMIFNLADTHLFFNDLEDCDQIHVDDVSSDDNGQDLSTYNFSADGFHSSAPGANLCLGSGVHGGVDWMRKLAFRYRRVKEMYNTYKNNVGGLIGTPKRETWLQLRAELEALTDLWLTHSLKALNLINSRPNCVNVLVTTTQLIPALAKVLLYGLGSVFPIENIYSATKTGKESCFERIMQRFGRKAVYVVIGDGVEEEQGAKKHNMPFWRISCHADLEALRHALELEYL
Target sequence (Q15475 whole entry, looked up): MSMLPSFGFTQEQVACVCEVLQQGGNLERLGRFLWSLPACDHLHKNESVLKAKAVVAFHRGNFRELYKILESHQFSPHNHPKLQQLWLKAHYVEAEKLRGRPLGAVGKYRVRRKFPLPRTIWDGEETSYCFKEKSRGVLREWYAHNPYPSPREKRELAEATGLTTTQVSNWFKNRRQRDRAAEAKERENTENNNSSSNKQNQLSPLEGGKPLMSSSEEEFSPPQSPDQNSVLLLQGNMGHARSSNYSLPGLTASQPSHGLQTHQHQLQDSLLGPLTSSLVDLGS
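Compounds are tested against tagged Six1 and Eya2 proteins bridged by glutathione donor and nickel acceptor beads; after a one-hour incubation at 37 °C without light, AlphaScreen emission is recorded.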
CCT modulator – changes cytosolic chaperonin activity; purified chaperonin ATPase assay, HTRF ADP detection, 30 min; activity change, % (concentration not given with the values), hits read low; 0.3% of 360,000 active; AID 651819; in the data active means activity change below about -30%
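We incubate TRiC, 40 or 20 nM final, with library compounds at 76 uM and 10 uM ATP for 30 min at 37 °C. ADP formed is detected with Transcreener HTRF reagents after 30 min at room temperature.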
Starred values were filed as active, the others as inactive; i = inactive; ? = inconclusive; nt = no result given. Unless noted, no stated cut-off is given here; in the data, active means activity change below about -65%; inconclusive means mostly about -30% to -63%; inactive means weaker than that. On the % scale 0 is the no-effect control and ±100 the full control effect.

SMILES	Akt phos inh	CtBP-E1A inh	Six1-Eya2 inh	CCT modulator
COC(=O)[C@@]1(Cc2ccccc2)[C@H]2C(=O)N(C)C(=O)[C@H]2[C@H]2CN=C(SCc3ccc(C)cc3)N21	i	4.6	1.3	-59.9*
O=C1CCC(C(=O)Nc2cccc(C(F)(F)F)c2)N1 (stereo not given)	i	5.3	3.9	-6.9
CN/C=C1\C(=O)C(C)(C)Oc2ccc3ccc(=O)oc3c21	-93.5%*	-15.4	-17.5	-1.5
Cc1ccc2[nH]c3nc(N/N=C/c4cccc(O)c4)nnc3c2c1	i	-5.1	0.4	-5.5
COc1cc(Cn2c(=O)c3c(OC)c(C)cnc3n(C)c2=O)cc(OC)c1	i	-12.8	-2.4	-51.9*
COc1ccccc1CNC(=O)COC(=O)c1cccnc1SCC(=O)NCc1ccccc1OC	i	0.7	2.0	-19.0
CCn1ncc(C(=O)Nc2ccc(S(=O)(=O)N3CCCC3)cc2)c1C	-123.5%*	-7.9	-18.2	-2.1
CCC(CC)CC1CN2CCc3cc(OC)c(OC)cc3C2CC1(O)CC (stereo not given)	i	-4.4	-0.3	2.2
COC(=O)C1=C(C(=O)OC)SC(=C2C(=S)C(C)(C)N(C(=O)C3CC3)c3ccccc32)S1	i	-80.4*	-76.9*	0.0
CCCCCOc1ccc(NC(=O)CSc2cccc3cccnc23)cc1	i	-94.9*	-92.0*	-2.5
CC1Cc2cc(/C(O)=C3/C(=O)C(=O)N(CCN4CCOCC4)C3c3ccc([N+](=O)[O-])cc3)ccc2O1 (stereo not given)	i	4.8	8.0	0.8
CCOC(=O)/C(C#N)=C/Nc1ccsc1C(=O)OC	i	5.8	7.0	-49.1*
Cc1c(NC(=S)N/N=C\c2ccccc2O)c(=O)n(-c2ccccc2)n1C	i	32.3	-90.4*	0.5
Cc1c(C(=O)Oc2cccc3cccnc23)cccc1[N+](=O)[O-]	i	2.0	-88.5*	-1.0
O=C(CNC(=O)c1ccccc1Br)N/N=C/c1ccccc1O	i	?	-65.2*	0.8
COc1ccc2nc(N3CCC(C)CC3)c(C#N)cc2c1	-102.8%*	117.7	137.6	-0.4
O=[N+]([O-])c1ccc(O)c(/C=N/Nc2nn[nH]n2)c1	i	?	-74.2*	7.8
C=CCN1C(=O)/C(=C\c2ccc(OC(=O)c3ccco3)c(OC)c2)SC1=S	i	nt	-8.8	-83.7*
CCOC(=O)N1CCN(S(=O)(=O)c2ccc(OCC)c(C)c2)CC1	i	-6.9	1.8	0.3
CCOC(=O)c1c(C)[nH]c(C)c1S(=O)(=O)NCCN1CCN(c2ccccc2F)CC1	i	-25.9	-2.5	-6.4
O=C(NCCCNC(=O)c1c(F)cccc1F)c1c(F)cccc1F	i	14.8	9.3	-77.7*
CS(=O)(=O)c1ccc(Cl)c(NC(=O)COC(=O)COc2ccc3c(c2)CCC3)c1	i	-13.7	0.5	-1.9
COc1cnc(-c2ccccn2)[nH]c1=O	i	-94.5*	-90.6*	-2.3
Cc1ccc(OCC(=O)NCc2cccnc2)cc1	i	-5.4	11.4	0.5
Cc1cc(NC(=O)CSc2nc3ccsc3c(=O)n2CCCCC(=O)O)no1	i	-5.4	-0.5	-0.5
SMILES	Akt phos inh	CtBP-E1A inh	Six1-Eya2 inh	CCT modulator
O=C(Nc1ccc2nc3n(c(=O)c2c1)CCCC3)c1cccc([N+](=O)[O-])c1	i	-0.4	-66.0*	-0.9
COc1ccc(Cc2nnc(NC(=O)c3ccccc3)s2)cc1OC	i	-1.3	4.1	-4.1
COc1ccc(NC(=O)CSc2cccc3cccnc23)c(OC)c1	i	-6.4	-20.9	0.4
CCN(C(=O)COC(=O)/C=C/c1cccc([N+](=O)[O-])c1)c1c(N)n(Cc2ccccc2)c(=O)[nH]c1=O	i	nt	-0.5	1.4
COc1ccc(CN2C[C@@H](CO)O[C@@H](n3cnc4c(N5CCCC5)ncnc43)C2)cc1	i	-7.6	-8.8	-8.0
O=C(N/N=C/C(Br)=C\c1ccccc1)c1n[nH]c2c1CCC2	i	-87.4*	-20.7	0.0
COc1ccc(-c2noc(CCC(=O)N3CCN(c4ccccc4OC)CC3)n2)cc1	i	0.5	-0.3	-39.4*
CCOC(=O)CC(=O)CSc1ncnc2c1nnn2-c1ccccc1	i	-11.2	-8.3	-5.0
O=C(COC(=O)c1cc([N+](=O)[O-])ccc1N1CCOCC1)Nc1ccc(Cl)cn1	i	-1.6	-16.6	-2.5
N#Cc1ccc(C(C(=O)NC2CCCCC2)n2c(=O)c(-c3cc4ccccc4[nH]3)nc3ccccc32)cc1 (stereo not given)	i	-4.8	57.1	nt
Cc1n[nH]c(=O)nc1NCc1ccco1	i	-5.4	11.1	0.7
C=CCOc1ccc(/C=C/C(=O)OCC(=O)NCC(=O)Nc2c(C)cc(C)cc2C)cc1	i	-0.5	5.5	-5.0
C=CCNC(=O)c1ccccc1NC(=O)c1ccccc1C	i	5.3	1.7	-1.9
CN(C)CCN1C(=O)C(O)=C(C(=O)c2ccco2)C1c1ccccc1F (stereo not given)	-121.4%*	-0.9	6.9	0.9
Cc1ccc(OCC(O)Cn2c(=N)n(CCN3CCCCC3)c3ccccc32)cc1 (stereo not given)	-113.4%*	-21.9	-5.3	-1.2
N#CC1=CC2CN(Cc3ccccc3)C1C1C(=O)N(c3ccccc3)C(=O)C21 (stereo not given)	i	5.6	0.0	0.2
CC(=O)C[C@@H](O)CC(=O)[C@@H]1OC(=O)CCCCCc2ccccc21	i	6.9	-0.8	-3.0
CCCCCc1nc(-c2nonc2N)no1	-120.3%*	-6.5	-2.7	-0.2
CCN(CC)c1ccc(/C=N/N2CCN(Cc3ccccc3Cl)CC2)cc1	i	-27.3	-74.3*	-1.7
CSc1ccc(-c2cccc([N+](=O)[O-])c2)nn1	i	-2.7	-4.3	2.9
O=C(CCS(=O)(=O)c1ccc(Br)cc1)N1CCN(c2ccccc2)CC1	i	-1.4	-17.5	-1.2
COc1ccc(C)cc1NC(=O)CNC(=O)c1sc2ccccc2c1Cl	i	-7.7	0.7	-4.0
NC(=O)N=Nc1c2[nH]c3ccccc3nc-2c2ccccc12	i	-69.1*	?	-3.6
COc1cc(C)ccc1NC(=O)c1ccc(S(=O)(=O)N2CCOCC2)cc1	i	0.7	-1.4	-30.1*
Cc1ccc(S(=O)(=O)NC(=O)C2(C)CCN2C(=O)Cc2ccc(C(C)(C)C)cc2)cc1 (stereo not given)	i	1.5	2.0	1.4
CC1(C)Cc2c(C#N)c(NCc3ccco3)nc(-c3ccco3)c2CO1	-88.8%*	8.5	-3.4	0.2
Nc1nc(C(F)(F)F)cc(=O)[nH]1	i	nt	4.8	-1.6
CC(C)(C)C1=Nn2c(nnc2-c2ccccn2)SC1	-110.9%*	?	?	1.0
CCOc1ccc(NC2=C(Cl)C(=O)N(C3CCCCC3)C2=O)cc1	i	0.9	-1.0	-32.5*
COc1cccc(OC)c1C(=O)Nc1ccc2c(c1)Cc1ccccc1-2	i	-4.6	-11.5	-1.2

Compound activity: PubChem BioAssay, National Center for Advancing Translational Sciences (NCATS)
